Potency and Z-AUC data for 14 molecules are collected here from PubChem BioAssay (NCATS).

Records with an inconclusive call do not appear. A call without a number means that no potency is given here. Activity calls are given as the source filed them. Unless noted, calls follow the shape of the dose curve; as a rule, active = well fitted activation curve with a large enough effect; inconclusive = small, poorly fitted or top-dose-only effect; inactive = flat fitted curve, though single readings scatter.

Assay [1] in a line: Primary redox qHTS assay for identification of artifact compounds. (AID 1845223). Summed up: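 Amplex Red (25 uM) and HRP (250 mU/mL) in HBSS, with compounds for 15 min, then 250 uM DTT for 30 min, room temperature, dark. Fluorescence 525/598 nm read; normalized to DMSO and 10 uM DA3003; Hill fit.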
Background: In qHTS, concentration-response curves come from the screen itself.

Assay [2] is described as follows: qHTS drug screen for cell cycle checkpoint inhibitors in PARPi-resistant BRCA-mutant ovarian cancer cell lines. (AID 1963452; calls by dose curve). The settings on record: PEO1/OlaR viability, CellTiter-Glo luminescence, 96 h, stronger effect = lower value. The essentials: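 PEO1, PEO4 and PEO1/OlaR ovarian cancer cells, 600 per well, exposed 96 h at 37C to a dilution series. Viability read by CellTiter-Glo luminescence, normalized to DMSO and empty wells; activity summarized as Z-AUC.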

The mark [3] stands for this setting: measured here: PEO1 parental Z-AUC.

`O=c1[nH]c2cccc(N3CCN(Cc4ccc(-c5ccccc5)cc4)CC3)c2o1`: in assay [1], the Potency result is “inactive”. Still for that read-out and setting: the value for `O=S(=O)(Nc1cc(Cl)c(Oc2cnc3ccccc3c2)c(Cl)c1)c1ccc(Cl)cc1Cl` was “inactive”; that for `C=C1C(=O)O[C@@H]2C[C@H](C)C3=CC(=O)[C@H](O)[C@@]3(C)C[C@H]12` was “inactive”; that for `COC(=O)c1ccnc(-c2cc(C(=O)Nc3ccc(C4(N)CC4)cc3)ccn2)c1` was “inactive”.

`C=C1C(=O)OC2/C=C(/C)C3=CC(=O)C(C)(CC(OC(=O)/C(C)=C/COC(C)=O)C12)O3` (stereo not drawn): the Potency entry in assay [1] is “inactive”. Still for that read-out and setting: in the case of `COc1ccccc1S(=O)(=O)Nc1ccc2c(c1)CN(C)C(=O)N2` it was “inactive”; in that of `CC(C)C[C@H](C(=O)O)c1cc(-c2ccc(C(F)(F)F)cc2)cc(-c2ccc(C(F)(F)F)cc2)c1`, “inactive”; in that of `O=C(Nc1ccc(C(F)(F)F)cn1)N1CCN(c2ncccc2C(F)(F)F)CC1`, “inactive”. Take `CCC[C@H](N[C@H]1CCc2cc(F)cc(F)c2C1)C(=O)Nc1cn(C(C)(C)CNCC(C)(C)C)cn1`: in assay [1], the Potency result is “inactive”. Besides, the Z-AUC in assay [2] was -0.27 (inactive); in assay [2] (setting [3]), 0.0318; in assay [2] (measured here: PEO4 Z-AUC), -0.108. For `CC1(CO)CC2C(O)C3=C(CC(C)(O)C2C1)C(=O)OC3` (stereo not drawn), in assay [1], the Potency entry is “inactive”. As for `CC(C)S(=O)(=O)c1ccc2nccc(Nc3ccc4scnc4c3)c2c1`, in assay [1], the Potency result was “inactive”. For the same molecule, the Z-AUC in assay [2] was -0.9 (inactive); in assay [2] (setting [3]), -0.597; in assay [2] (measured here: PEO4 Z-AUC) it was -0.874. With `O=C(NNc1nc2cc(F)ccc2n2cccc12)c1cnccn1`, the Potency result in assay [1] was “inactive”.

With `Nc1nc(OCc2cc(Br)cs2)c2[nH]cnc2n1`, the Potency entry in assay [1] was “inactive”. Besides, the Z-AUC was -0.86 (inactive) in assay [2], 0.672 in assay [2] (setting [3]) and 0.221 in assay [2] (measured here: PEO4 Z-AUC). On to `C=C1CC[C@@H]2[C@](C)(CO)[C@H](O)CC[C@@]2(C)[C@@H]1C/C=C1/C(=O)OCC1O` (stereo partly drawn), for which the Potency result in assay [1] was “inactive”.
